High-throughput results: PubChem, National Center for Advancing Translational Sciences (NCATS)
The list is not random: actives were taken first. Their share in the collection is about 6.2%.
HT1080 IDH1KD tx: HT-1080 IDH1 knockdown cell toxicity (counter line). HT-1080 IDH1 knockdown viability, ATP luminescence, 48 h. AID 686971. Potency, µM (top dose mostly 46.1 µM), for inactives: top-dose activity, negative = toxicity, usual class: cytotoxic. 360,000 compounds, 2% hits;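 also: 0% = DMSO wells and -100% = cell-free medium wells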
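CellTiter-Glo luminescence after 48 h compound exposure at 37 degrees C of IDH1-knockdown HT-1080 cells in 5% FBS RPMI. %Activity scaled between DMSO wells and cell-free media wells, with curves fitted and assigned curve classes.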
S2 tox: reduces viability in counter-screen for ATXN expression inhibitors. S2 cells (HEK-293 line with an ATXN2-luciferase reporter) viability, CellTiter-Fluor protease fluorescence, 24 h. Potency, µM (series often up to 56.7 µM), hits mostly cytotoxic. 400,000 compounds, 0.49% hits. AID 651635; also: nearly all actives have a fitted effect of over 40% in size
KB-3-1 cytotox: kills parental KB-3-1 adenocarcinoma cells | KB-3-1 viability, CellTiter-Glo ATP luminescence, 72 h | Potency, µM (top dose mostly 46.1 µM), actives largely listed as cytotoxic | 400,000 compounds, 1.4% hits; also: % is scaled to controls: 0 for no effect and ±100 for the full control effect; nearly all actives have a fitted effect of over 60% in size
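Cytotoxicity measured as CellTiter-Glo luminescence after 72 h at 37 C. Compound titrations were pinned onto drug-naive KB-3-1 parental adenocarcinoma cells grown in DMEM with 10% FBS, and normalized data fitted to concentration-response curves.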
ATXN2 expr inh: inhibitors of ATXN2 expression; HEK-293 ATXN2-luciferase reporter, luminescence, 24 h; Potency, µM (titrated, usually from 57 µM), inactives show top-dose activity change, negative = inhibition, actives largely listed as inhibitors; 360,000 compounds, 0.72% hits; AID 1745845; also: % is scaled to controls: 0 for no effect and ±100 for the full control effect; nearly all actives have a fitted effect of over 55% in size
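qHTS (up to 57 uM final) was run with 24 h compound exposure of reporter cells at 37 °C. Each well was multiplexed: SteadyGlo luminescence measured ATXN2-luciferase expression after a fluorogenic Gly-Phe-AFC viability readout (25 uM final).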
HT1080-NT tox: kills 2HG-producing HT-1080-NT fibrosarcoma cells | 360,000 compounds, 1.6% hits | HT-1080-NT fibrosarcoma viability, CellTiter-Glo ATP luminescence, 48 h | Potency, µM (doses to about 46.1 µM), for inactives: at the highest dose activity, negative = less viability, actives largely listed as cytotoxic;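 also: NT is the 2HG producing partner of a matched IDH1 knockdown line; 0% = DMSO-treated cells and -100% = media-only wells without cells; nearly all actives have a fitted effect of over 55% in size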
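Luminescent CellTiter-Glo readout after 48 hours of compound exposure at 37 degrees C defined viability of HT-1080-NT cells. Activity was normalized to DMSO wells and cell-free media wells; concentration-response curves were fitted and assigned curve classes.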
KB-V1 MDR tox: KB-V1 MDR subline cytotoxicity; KB-V1 MDR cells viability, CellTiter-Glo, 72 h; Potency, µM (series often up to 46.1 µM), actives largely listed as cytotoxic; 400,000 compounds, 3.4% hits; AID 1347076; also: % is scaled to controls: 0 for no effect and ±100 for the full control effect; nearly all actives have a fitted effect of over 60% in size
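Compound-treated KB-V1 multidrug-resistant cells, 72 h, 37 degrees C; viability by CellTiter-Glo. Fitted qHTS curves give the values.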
* = called active by the depositor; i = inactive; ? = inconclusive; · = no result given; ! = not confirmed by another sample. Calls follow the shape of the dose curve; as a rule, active = well fitted curve in the direction sought with a large enough effect; inconclusive = small, poorly fitted or top-dose-only effect, or another doubt; inactive = no such curve, though single readings can be large; an effect the other way counts as inactive or inconclusive. Potency is read from the fitted curve at half-maximal effect.

SMILES	HT1080 IDH1KD tx	S2 tox	KB-3-1 cytotox	ATXN2 expr inh	HT1080-NT tox	KB-V1 MDR tox
COc1ccccc1NC(=O)c1ccc(-c2nc(COc3ccc(C)cc3)c(C)o2)cc1	·	i	i	1%	·	?
CCCCCc1c(-c2ccc(Cl)cc2)ncn1CCc1ccccc1OC	16µM*	·	?	0%	?	12µM*
COCCn1c(SCC(=O)c2[nH]c(C)c(C(C)=O)c2C)nc2ccccc21	8%	i	i	5%	6%	16µM*
O=c1c2ccccc2ncn1Cc1nc2ccccc2s1	1%	i	i	16%	6%	i
CC(C=CC1=C(C)CCCC1(C)C)=CC=CC(C)=CC(=O)O	·	·	·	-17%	·	·
CN1CCN(c2ccc(Cl)cc2NC(=O)C2COc3ccccc3O2)CC1 (centres undefined)	?	i	?	-8%	15µM*	i
Cn1c(=O)c(/C=C/c2ccccc2)nc2ccccc21	-5%	i	?	76%	-5%	15µM*
COC(=O)C1=C(C)NC(C)=C(C(=O)OCCN2CCN(C(c3ccccc3)c3ccccc3)CC2)C1c1cccc([N+](=O)[O-])c1 (centres undefined)	·	?	·	14µM*	·	·
OC(CN1CCN(c2ccccn2)CC1)Cn1c2ccc(Cl)cc2c2cc(Cl)ccc21 (centres undefined)	16µM*	i	?	-15%	?	?
Cc1cccc(-n2c(SCC(=O)NCc3ccc4c(c3)OCO4)nc3ccccc3c2=O)c1	3%	?	i	-18%	6%	i
O=C(COc1ccccc1)NCC(=O)Nc1cccc2ccccc12	-3%	i	?	9%	-2%	18µM*
CCOc1ccc(C(=O)N(Cc2nc(-c3cccc(C)c3)no2)C(C)C)cc1	·	i	i	?	·	?
C/C(=N\NC(=O)c1nnn(-c2nonc2N)c1CN(C)c1ccccc1)c1ccccn1	?	?	5.8µM*	·	?	?
Cc1ccc(S(=O)(=O)n2nc(C)c(S(=O)(=O)N3CCC(C)CC3)c2C)cc1	·	i	i	15%	·	i
O=C(c1ccc(COc2ccc3ccccc3c2)o1)N1N=C(C(F)F)CC1(O)C(F)F (centres undefined)	?	i	i	-26%	?	?
Cc1cc(=O)oc2cc(NC(=O)C(C)Oc3cccc(Cl)c3)ccc12 (centres undefined)	?	?	i	-23%	26µM*	i
CC1(C(=O)NCCC(F)(F)F)Cc2c(-c3ccccc3)ccnc2O1 (centres undefined)	?	i	?	-13%	-16%	21µM*
COc1ccc(C2=NN(C(=O)CSc3ncccn3)C(c3ccc(C)cc3)C2)cc1 (centres undefined)	-7%	i	i	-9%	-5%	23µM*
COC(=O)c1ccccc1-c1cc(C)cc2c1OC(CNC(=O)c1cc(C)on1)C2 (centres undefined)	·	i	·	·	·	·
CC(=O)/C(C#N)=C1\NC(=O)C(Cc2ccccc2Cl)S1 (centres undefined)	3.7µM*	i	3.3µM*	-24%	-23%	?
CCCc1c(-c2cccc(Cl)c2)ncn1Cc1cccc(-c2ccccc2)c1	23µM*	·	?	·	?	21µM*
CCCC(=O)N1CCN(c2ccc(NC(=S)NC(=O)CC)cc2)CC1	2%	i	i	5%	22%	23µM*
Oc1ccc(/C=N/Nc2nc(-c3ccc(Cl)cc3)cc(C(F)(F)F)n2)cc1	16µM*	?	?	?	?	?
Cc1c(C(=O)N2CCCCCC2)sc2ncnc(NCC3CCCO3)c12 (centres undefined)	·	i	·	·	·	·
COc1cc(OC)cc(C(=O)N2CCCC(n3cc(C(=O)NCC(C)C)nn3)C2)c1 (centres undefined)	·	i	·	·	·	·
SMILES	HT1080 IDH1KD tx	S2 tox	KB-3-1 cytotox	ATXN2 expr inh	HT1080-NT tox	KB-V1 MDR tox
C=C1C=C(C)n2ncc(C(=O)NCCCCCC)c2N1	·	·	?	·	·	i
O=C(C[n+]1ccccc1Br)c1ccc(O)c(O)c1	·	·	?	·	·	i
CCCCOC(=O)C1=C(C)Nc2ncnn2C1c1ccc(OC)c(OC)c1 (centres undefined)	2%	i	i	-2%	3%	i
Cc1cccc(-n2nnnc2SCC(=O)c2cc(C)n(CC3CCCO3)c2C)c1 (centres undefined)	-4%	i	i	54%	-18%	?
CCc1nc2nc(C)cc(Nc3cc(C)ccc3C)n2n1	·	?	i	-3%	·	i
CC(C)C1Cc2c(sc3[nH]c(=S)n(Cc4ccccc4)c(=O)c23)CO1 (centres undefined)	?	i	21µM*	?	?	?
COc1ccc(C)c2sc(N(CCCN(C)C)C(=O)c3ccc(S(=O)(=O)N4CCc5ccccc5C4)cc3)nc12	?	·	?	28µM*	?	10µM*
Cc1nc(N2CCN(Cc3ccc4c(c3)OCO4)CC2)nc2c1C(=O)CC(c1ccco1)C2 (centres undefined)	-14%	i	?	-16%	2%	?
Cc1cc(NC(=O)c2cccnc2)cc(-c2nc3cc(Cl)ccc3o2)c1O	·	i	i	-1%	·	i
C=C(Cl)COc1ccc2c(CCCC)cc(=O)oc2c1	-3%	i	i	-9%	-4%	i
CN1CCN(c2ccc(CNS(=O)(=O)c3ccccc3)cc2)CC1	7%	i	?	26%	11%	i
Cc1ccc(S(=O)(=O)NCC(=O)N/N=C/c2ccccc2O)cc1	?	i	i	14µM*	?	i
Cc1c(Cl)c(=O)oc2cc(OC(C)C)ccc12	-2%	?	i	10%	2%	21µM*
O=C(O)CSC1CC(=O)N(c2ccc(Cl)c(Cl)c2)C1=O (centres undefined)	17%	i	i	-2%	13%	i
CCOc1cc2c(cc1OCC)C(c1c(F)cccc1Cl)CC(=O)N2 (centres undefined)	·	i	i	8%	·	i
CCC(CC)C(=O)Nc1nnc2n1CCS2	·	i	i	3%	·	i
C=CC[C@@H](CC(=O)N(CCO)Cc1ccccc1)C(=O)N[C@@H](C)COC(=O)[C@@H](CC=C)Cc1ccc(F)cc1	3%	i	i	-13%	1%	i
O=C1CCc2cc(S(=O)(=O)Nc3ccc(Cl)c(Cl)c3)c(F)cc2N1	·	·	i	·	·	?
